Among the data in PubChem BioAssay AID588 (National Center for Advancing Translational Sciences (NCATS), 2007) are max dye-equivalent concentration values, retold here.

Each structure is given as a SMILES string. Among all 59,000 compounds or so, about 25 (0.04%) were called active. No rule for the calls is given here. Many of the other results were omitted from the sample, so actives are more common in it than they were.

This assay can be described thus: qHTS Assay for Spectroscopic Profiling in Resorufin Spectral Region. Conditions: Compound fluorescence, resorufin region 547/598 nm, buffer; stronger effect = higher value. The source says: NIH Molecular Libraries Screening Centers Network [MLSCN] NIH Chemical Genomics Center [NCGC] […] Occasionally, the artifactual effect may originate from the compound#s own spectral or other biophysical properties which generally tend to track its assay concentration. Pre-screening/profiling the library with respect to the compounds# spectral properties should help one exclude false positives early on. While the most informative fluorescent profiling data set is obtained by performing a full excitation and emission scan of each well by using a monochromator-based plate reader, such an approach is practical only on a very limited scale as scanning each well requires long time. An alternative approach, applied here, is to perform plate reader scans using selected excitation and emission wavelength pairs to generate a multidimensional relational database that correlates compound concentration and the respective relative fluorescence intensity at a given wavelength set. A standard curve of resorufin present on each plate as six-point concentration series, was used to compute a normalized fluorescence response, termed dye-equivalent concentration, for each compound at each concentration.
NCGC Assay Protocol Summary: Buffer: 100 mM Tris buffer, pH 8.0 Dye standard plate: The wells in columns 1 through 4 of a Kalypsys polypropylene 1536-well compound plate were filled with standard solutions of fluorophore corresponding to the spectral region of interest. Solutions of resorufin were placed in the following wells: M1, N1: 3 mM, M2, N2: 300 uM, M3, N3: 30 uM, M4, N4: zero (DMSO), O1, P1: 3 uM, O2, P2: […], O3, P3: 300 nM, O4, P4: zero (DMSO). Assay Steps: Six uL of buffer were dispensed to 1536-well Greiner black plates. Compounds and dye standards (23 nL) were transferred via Kalypsys PinTool. The plates were incubated for 15 min at room temperature, and then read on ViewLux (Perkin-Elmer) High-throughput CCD imager using 547 nm and 598 nm excitation and emission filter set. Keywords: NIH Roadmap, MLSCN, MLI, MLSMR, qHTS, NCGC, Resorufin, Fluorescent Profiling.
(Quantitative high-throughput screening tests each substance at several concentrations.)
Consider `CN(c1ccccc1)c1ccc(/C=c2\s/c(=C(/C#N)C(=O)C(C)(C)C)n(Cc3ccco3)c2=O)cc1`, for which the max dye-equivalent concentration is 27 nM (active).

For the compound `CCOCCCN1C(=O)CN(C2CCCCC2)C(=O)C1c1ccc(OCC)c(OC)c1` (centres undefined), the max dye-equivalent concentration entry was “inactive”.

For the compound `COCCn1c(=O)c(-c2cccs2)nc2cnc(N3CCN(C)CC3)nc21`, the max dye-equivalent concentration entry is “inactive”.

Regarding `O=C(NCCCN1CCN(c2ccccc2F)CC1)C1CCC(=O)N1C1CCCCC1` (centres undefined), the max dye-equivalent concentration entry was “inactive”.

Take `CCOc1ccc(Cn2c(SCCCCC#N)nc3c2c(=O)n(C)c(=O)n3C)cc1OCC`: the max dye-equivalent concentration result was “inactive”.

Take `Cc1ccccc1CSc1nnc(-c2cccnc2)n1N`: the max dye-equivalent concentration result was “inactive”.

For `COc1ccc(-n2ncc3c(N4CCc5ccccc54)ncnc32)cc1`, the max dye-equivalent concentration entry is “inactive”.

For the compound `Cc1noc(NS(=O)(=O)c2ccc(N3CC(O)=C(c4ccccc4)C3=N)cc2)c1C`, the max dye-equivalent concentration entry is “inactive”.

On to `CC(=O)Nc1ccc(S(=O)(=O)Nc2ccc(N3CCOCC3)c(F)c2)cc1`, for which the max dye-equivalent concentration result was “inactive”.

Consider `Cn1c(SCC(=O)OC2CCCCC2)nnc1-c1ccc(S(=O)(=O)N2CCCC2)cc1`, for which the max dye-equivalent concentration result is “inactive”.

Turning to `CCOc1c(OC)cc(C2C(C#N)=C(N)Oc3n[nH]c(-c4ccncc4)c32)cc1OC` (centres undefined), the max dye-equivalent concentration entry is “inactive”.

With `OCCCNCc1ccccn1`, the max dye-equivalent concentration entry is “inactive”.

Consider `CCC(=O)NC(=Nc1nc2ccccc2s1)NC(=O)CC`, for which the max dye-equivalent concentration result is “inactive”.

Take `O=c1[nH]c(=O)n([C@H]2C[C@H](O)[C@H](CO)O2)cc1Br`: the max dye-equivalent concentration entry is “inactive”.

Take `O=C(Nc1cnccn1)c1cccnc1`: the max dye-equivalent concentration result is “inactive”.

As for `COc1cc(C(=O)Nc2oc(-c3ccccc3)c(-c3ccccc3)c2C#N)cc(OC)c1OC`, the max dye-equivalent concentration entry was “inactive”.

As to `COCCn1c(=O)c(-c2cccc(F)c2)nc2cncnc21`, the max dye-equivalent concentration entry is “inactive”.

`Cc1ccnc(SCCn2c(Br)nc3c2c(=O)[nH]c(=O)n3C)n1`: the max dye-equivalent concentration result is “inactive”.

As for `CCOc1ccc(NC(=O)CCS(=O)(=O)c2cccc3nsnc23)cc1`, the max dye-equivalent concentration entry was “inactive”.

Take `O=C(NCc1ccco1)c1cc2sccc2n1Cc1ccc(F)cc1`: the max dye-equivalent concentration entry is “inactive”.

`COc1ccccc1-c1nc(NCCNC(C)=O)c2ccccc2n1`: the max dye-equivalent concentration result was “inactive”.

For `O=C(c1ccc2c(c1)C(=O)N(c1ccc(Cl)cc1)C2=O)N1CCN(c2ccccn2)CC1`, the max dye-equivalent concentration result was “inactive”.

Turning to `CCOC(=O)N1CCN(C(=O)c2nn(-c3ccc(C)cc3)c(=O)c3c2c2ccccc2n3C)CC1`, the max dye-equivalent concentration result was “inactive”.

Consider `Cn1c(=NC(=O)c2cnccn2)sc2ccccc21`, for which the max dye-equivalent concentration entry is “inactive”.

Regarding `COc1ccc2[nH]c3ccc(OC)cc3c2c1`, the max dye-equivalent concentration entry was “inactive”.

For the compound `Cc1nc2cnc(N3CCN(C)CC3)nc2n(CCC#N)c1=O`, the max dye-equivalent concentration result is “inactive”.

On to `CC1(CCC(=O)OC2CCCCC2)OCCO1`, for which the max dye-equivalent concentration result is “inactive”.

Regarding `Cc1ccc(NC(=O)CN2CCC3(O)CCCCC3C2c2ccc3c(c2)OCO3)c(C)c1` (centres undefined), the max dye-equivalent concentration result was “inactive”.

Turning to `Cc1nc(NC(CC(C)C)C(=O)O)c2nc(C)oc2n1` (centres undefined), the max dye-equivalent concentration entry is “inactive”.

As to `COc1ccc(CCn2c(NCCCN3CCOCC3)nc3c2c(=O)[nH]c(=O)n3C)cc1`, the max dye-equivalent concentration result is “inactive”.

In the case of `Cc1c(C(=O)CN2CCOCC2)[nH]c2ccccc12`, the max dye-equivalent concentration result is “inactive”.

In the case of `CCOC(=O)C1CCN(C(=O)CC2C(=O)N(Cc3ccccc3)C(C)c3nc4ccccc4n32)CC1` (centres undefined), the max dye-equivalent concentration entry is “inactive”.

Consider `C[C@@H]1C[C@H]2[C@@H]3C[C@H](F)C4=CC(=O)C=C[C@@]4(C)[C@]3(F)[C@H](O)C[C@]2(C)[C@@]1(O)C(=O)CO`, for which the max dye-equivalent concentration entry was “inactive”.

As for `COCCn1c(=O)c(-c2ccc(OC)cc2)nc2cnc(Oc3cccc(Cl)c3)nc21`, the max dye-equivalent concentration result was “inactive”.

For `Cc1nc2ccc(S(=O)(=O)NCC(=O)O)cc2s1`, the max dye-equivalent concentration entry was “inactive”.

As for `O=C1C(=O)N(CCN2CCOCC2)C(c2ccccn2)/C1=C(/O)c1ccc(Cl)cc1` (centres undefined), the max dye-equivalent concentration result is “inactive”.

As to `CCCCn1c(SCc2ncc(-c3ccccc3)o2)nc2cc(S(N)(=O)=O)ccc21`, the max dye-equivalent concentration entry was “inactive”.

In the case of `O=C(c1ccco1)N1CCC[C@@]2(CCN(Cc3nccs3)C2)C1`, the max dye-equivalent concentration entry was “inactive”.

For `CCCCOc1ccc(C(C)(O)CCN2CCOCC2)cc1` (centres undefined), the max dye-equivalent concentration result was “inactive”.

As for `CC(C)(C)c1cc(C(=O)NCc2cccnc2)ccn1`, the max dye-equivalent concentration result is “inactive”.

On to `CCN(CC)P(=O)(C(NC(=O)OC)C(F)(F)C(F)(F)C(F)(F)C(F)F)N(CC)CC` (centres undefined), for which the max dye-equivalent concentration entry is “inactive”.

Consider `CCOc1ccccc1-n1c(SCC(=O)NCc2ccco2)nnc1-c1ccncc1`, for which the max dye-equivalent concentration entry is “inactive”.

With `CCCOC(=O)C1=C(C)NC2=C(C(=O)C(C(=O)OC)C(C)C2)C1c1ccc(N(C)C)cc1` (centres undefined), the max dye-equivalent concentration result was “inactive”.

Turning to `C=CCn1c(COc2ccccc2C)nnc1SCC(=O)O`, the max dye-equivalent concentration entry was “inactive”.

Turning to `Cc1cc(C)c2nc(N3CCCC3)c(C#N)cc2c1`, the max dye-equivalent concentration entry was “inactive”.

In the case of `CS(=O)(=O)Nc1cccc(-c2cncnc2Nc2ccccc2)c1`, the max dye-equivalent concentration result is “inactive”.

Consider `CCOC(=O)N1CCC(Nc2c(NCCCN3CCN(c4ccc(OC)cc4)CC3)c(=O)c2=O)CC1`, for which the max dye-equivalent concentration result is “inactive”.

With `COc1ccc(S(=O)(=O)NC(CC(=O)NCc2ccccc2OC)c2ccco2)cc1` (centres undefined), the max dye-equivalent concentration entry is “inactive”.

For `COc1ccc(-n2c(SCC(=O)NCc3cccs3)nnc2-c2ccoc2C)cc1`, the max dye-equivalent concentration result is “inactive”.

With `Cc1ccc(C(=O)NCC(=O)O)cc1S(=O)(=O)N1CCCCC1`, the max dye-equivalent concentration result was “inactive”.

As for `COc1cccc(C(=O)c2cc3ccc(O)cc3oc2=O)c1`, the max dye-equivalent concentration entry is “inactive”.

As to `CC(=O)OC(C(=O)NCCc1ccccc1)c1cccnc1` (centres undefined), the max dye-equivalent concentration result is “inactive”.

As to `COCCN(C(=O)CCC(=O)Nc1ccccn1)C(C(=O)NCCC(C)C)c1ccc(OC)cc1` (centres undefined), the max dye-equivalent concentration result was “inactive”.

Turning to `Cc1ccc(CNC(=O)CN2CCN(Cc3ccc(Cl)cc3)C2=O)cc1`, the max dye-equivalent concentration result is “inactive”.
